Reference: PubChem BioAssay (NCI)
This is part of a sample that, as a whole, favours compounds with a hit. Of some 79,000 tested, about 15% had one in any assay. No stated cut-off is given here; in the data, active means growth inhibition above about 70%; inactive means the rest.

Assays:
[1] = NCI Yeast Anticancer Drug Screen. Data for the rad50 strain (AID 155);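 further: 0% = growth of vehicle-only cultures of the same strain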; conditions: S. cerevisiae rad50 strain growth inhibition; at 50.0 µM; active compounds read high
Outline: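 Relative growth inhibition (compound vs vehicle) was measured in yeast with a defined repair-gene alteration.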

[2] = NCI Yeast Anticancer Drug Screen. Data for the mec2-1 strain (AID 157); conditions: S. cerevisiae mec2-1 strain, at 50.0 µM, active compounds read high
Outline: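 Compounds were applied to mec2-1 yeast cells. Their growth was then compared with that of vehicle-treated cultures to give growth inhibition.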

[3] = NCI Yeast Anticancer Drug Screen. Data for the sgs1 mgt1 strain (AID 161);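 further: 0% = growth of cultures given vehicle only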; conditions: S. cerevisiae sgs1 mgt1 strain, at 50.0 µM, active compounds read high
Outline: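 This yeast growth screen uses a strain with defined DNA-repair lesions; compound-treated growth is compared with vehicle-treated growth.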

[4] = NCI Yeast Anticancer Drug Screen. Data for the cln2 rad14 strain (AID 165);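 further: 0% = growth equal to vehicle treated cultures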; conditions: S. cerevisiae cln2 rad14 strain, at 50.0 µM, active compounds read high
Outline: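 Strain: cln2 rad14 yeast, altered in cell cycle control and DNA damage repair. Read-out: growth inhibition vs vehicle.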

[5] = NCI Yeast Anticancer Drug Screen. Data for the bub3 strain (AID 167); conditions: S. cerevisiae bub3 mutant strain, at 50.0 µM, active compounds read high
Outline: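 Screening used yeast with an engineered genetic alteration affecting cell cycle control. Compound-exposed cultures were compared with vehicle cultures, and reduced growth was taken as inhibition.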

[6] = NCI Yeast Anticancer Drug Screen. Data for the mlh1 rad18 strain (AID 175); conditions: S. cerevisiae mlh1 rad18 strain growth inhibition; at 50.0 µM; active compounds read high
Outline: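 A repair-deficient yeast strain is exposed to test compound, and growth is scored relative to vehicle-treated controls.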

Measured: growth inhibition

CC1CCCc2c1c1ccc3c(O)cccc3c1oc2=O (stereo unspecified)
inactive: [1] -10% | [2] -4.15% | [3] -15.4% | [4] 16.9% | [5] -5.95% | [6] -18.9%

CCOC(=O)C(C#N)(Cc1c(-c2ccccc2)[nH]c2ccccc12)NC(C)=O (stereo unspecified)
inactive: [1] -4.25% | [2] 0.75% | [3] 4.85% | [4] -14.6% | [5] 7.9% | [6] 6.15%

CN1C(=O)C(/C=N/NC(=O)c2cccnc2)C(N)N(C)C1=O (stereo unspecified)
inactive: [1] 4.85% | [2] 18.2% | [3] -4.8% | [4] -1.45% | [5] -41.9% | [6] 31.7%

COc1cc2ccnc([C@@H](OC(=O)c3ccccc3)c3ccc(OC)c(OC)c3OC)c2cc1OC
inactive: [1] 10.4% | [2] 9.25% | [3] 40.9% | [4] 6.25% | [5] 0.05% | [6] 52.4%

O=C(/C=C\c1ccc(Cl)cc1)OCCCCOC(=O)/C=C/c1ccc(Cl)cc1
inactive: [1] 27.1% | [2] 3.15% | [3] -4.45% | [4] 9.5% | [5] 2.9% | [6] 5.25%

Nc1nc(N)c(-c2ccccc2)c(CCC(=O)Nc2ccc(Cl)cc2)n1
inactive: [1] -34.8% | [2] 3.95% | [3] -3.35% | [4] -27.9% | [5] -21.5% | [6] 7.8%

CCS(=O)(=O)CC(C)O (stereo unspecified)
inactive: [1] 13.7% | [2] -11.3% | [3] -4.2% | [4] 10.1% | [5] 11% | [6] -7.95%

COC(=O)c1ccc(Cl)cc1
inactive: [1] 19.4% | [2] -3.2% | [3] -8.8% | [4] 14.3% | [5] 14.5% | [6] 2.45%

O/N=C1\c2ccccc2-c2cccc(I)c21
inactive: [1] 23.4% | [2] -5.25% | [3] 7.8% | [4] 1.5% | [5] 1.1% | [6] 5.5%

CC(Br)C(=O)Nc1ccc(C(=O)O)c(O)c1 (stereo unspecified)
inactive: [1] 3.85% | [2] -32.8% | [3] -18.8% | [4] 20.9% | [5] -7.5% | [6] 2.95%

CC(=O)NCCc1ccc(OC(C)=O)c(OC(C)=O)c1
inactive: [1] 0.15% | [2] -10.6% | [3] 26.2% | [4] 6.45% | [5] 23.4% | [6] 16.1%

Cc1ccc(Cl)cc1NC(=O)Oc1ccccc1C(=O)OCc1ccccc1
inactive: [1] -31.9% | [2] -1.55% | [3] 18.5% | [4] -37.3% | [5] 20.2% | [6] 19.9%

COc1ccc(OC(=O)Nc2ccc(OC)cc2Cl)cc1
inactive: [1] 3% | [2] 5.75% | [3] 7.05% | [4] 12.6% | [5] 24.7% | [6] 7.7%

CC(=O)c1cc2c(cc1C)C(C)=C(C)C2(C)C
inactive: [1] -3.1% | [2] -2.35% | [3] 1.55% | [4] -13.4% | [5] 0.65% | [6] -2.9%

CN(C)S(=O)(=O)C1(c2ccccc2)CCCC1
inactive: [1] 15.1% | [2] 9.85% | [3] 6.2% | [4] -1.5% | [5] -7% | [6] 1.9%

COc1ccc(C(=O)C(CO)Oc2ccccc2OC)cc1OC (stereo unspecified)
inactive: [1] -3.05% | [2] 7.5% | [3] -20.2% | [4] 4.25% | [5] -13.5% | [6] -1.35%

C=CCNC(=S)N/C=C(\C#N)c1nc2ccccc2s1
inactive: [1] 0.3% | [2] -6.3% | [3] -15% | [4] 32.4% | [5] -4.35% | [6] 31.3%

O=C(O)CCC1CCCO1 (stereo unspecified)
inactive: [1] -5.4% | [2] -9.35% | [3] -9.3% | [4] 10.2% | [5] 15.3% | [6] -0.6%

CCCCNc1nc(NC2OCC(OC(C)=O)C(OC(C)=O)C2OC(C)=O)c(N=O)c(=O)n1C (stereo unspecified)
inactive: [1] -4% | [2] -21.4% | [3] -4.3% | [4] -28.4% | [5] -12.5% | [6] -2.9%

CCCCOCC(=O)NC1CCCCC1
inactive: [1] 29.9% | [2] -30.4% | [3] -39.4% | [4] -10.2% | [5] -24.1% | [6] 33.6%

CCOC(=O)c1nc2cc(N3CCOCC3)c(F)cc2[nH]c1=O
inactive: [1] 16.9% | [2] 23.6% | [3] 23.2% | [4] 3.45% | [5] 28.2% | [6] 34%

CC(C)(C)NC(=O)NCc1cccc(Cl)c1
inactive: [1] 0.25% | [2] -19.6% | [3] -4.15% | [4] -36.1% | [5] -3% | [6] -3.25%

CC1CCCN(P(c2ccccc2)N2CCCC(C)C2)C1 (stereo unspecified)
inactive: [1] 25% | [2] 4.6% | [3] 16.4% | [4] 15.4% | [5] 26% | [6] 13%

c1ccc2c(c1)nc(NC1CCCC1)c1[nH]c(C3CCCC3)nc12
inactive: [1] -26.1% | [2] -36.6% | [3] -56.9% | [4] -10.3% | [5] -29.2% | [6] -50%

CCOC(=O)C(C#N)C1(C(C#N)C(=O)OCC)C(=O)Nc2ccccc21 (stereo unspecified)
inactive: [1] 1.8% | [2] 14.6% | [3] 19.8% | [4] 21.8% | [5] 24.7% | [6] 32.3%

CN(C)NC(=S)Nc1ccccc1
inactive: [1] -5.05% | [2] -0.65% | [3] -11.8% | [4] -36% | [5] -1.7% | [6] -6.15%

Cc1nc(-c2cc([N+](=O)[O-])cc([N+](=O)[O-])c2)oc1-c1ccccc1
inactive: [1] -15.2% | [2] -1.95% | [3] -7.35% | [4] 13% | [5] -3.25% | [6] -3.4%

N#Cc1cccc(N2C(=O)c3ccc(C(=O)c4ccc5c(c4)C(=O)N(c4cccc(C#N)c4)C5=O)cc3C2=O)c1
inactive: [1] -25.9% | [2] -16.3% | [3] -49.5% | [4] 23.8% | [5] -0.7% | [6] -12.3%

O=C(NCCNC(=O)c1cc(Cl)cc(Cl)c1O)c1cc(Cl)cc(Cl)c1O
inactive: [1] -1.35% | [2] 11.4% | [3] 9.3% | [4] -18.4% | [5] -4.9% | [6] 21.8%

CCOC1C[C@H]2C[C@H]3[C@@H]4CC=C5C[C@@H](OC(C)=O)CC[C@]5(C)[C@H]4CC[C@]3(C)C2=C(C)O1 (stereo partly specified)
inactive: [1] 20.9% | [2] 12.7% | [3] 22.9% | [4] 36% | [5] 8.05% | [6] 20.6%

CNC(=O)c1ccccc1C
inactive: [1] -1.15% | [2] -6% | [3] -6.9% | [4] -33.3% | [5] 6.55% | [6] 0.35%

C=CCNC(=O)ON1C(=O)CCC1=O
inactive: [1] -19.8% | [2] 3.05% | [3] -35.6% | [4] -8.65% | [5] -22.9% | [6] -39.5%

O=C1NC(=O)C(=O)N1
inactive: [1] 25.8% | [2] 13.4% | [3] 8.65% | [4] 16.4% | [5] 27.8% | [6] -1.8%

CCN(CC)C(=O)c1ccc[n+](CCC(N)=O)c1
inactive: [1] -1.05% | [2] -17.8% | [3] -3% | [4] 14.8% | [5] -8.5% | [6] 6.6%

C[n+]1ccn(S(=O)(=O)[O-])c1
inactive: [1] 1.9% | [2] 4.2% | [3] -4.35% | [4] 0.55% | [5] -19.6% | [6] -8.05%

CCN(C(=S)Nc1cccc(C(F)(F)F)c1)c1ccccc1
inactive: [1] 38.1% | [2] 22.9% | [3] 49% | [4] 13.9% | [5] 41% | [6] 22.6%

CC(=O)N1CCC(=O)c2ccccc21
inactive: [1] 11.3% | [2] 14.3% | [3] -1.8% | [4] 6.1% | [5] -24.3% | [6] -5.35%

O=C1NC(=O)C(c2ccc(Cl)c(Cl)c2)N1 (stereo unspecified)
inactive: [1] 11.2% | [2] -10% | [3] -13.2% | [4] -13.7% | [5] -12.9% | [6] -3.55%

O=S1(=O)CCC(Br)c2ccccc2C1 (stereo unspecified)
inactive: [1] 6.15% | [2] 21% | [3] -7% | [4] 14.2% | [5] 3.85% | [6] -5.4%

NC(N)=Nc1cccc2c1CC=CC2
inactive: [1] 0.2% | [2] -3.45% | [3] -5.3% | [4] -5.7% | [5] 2% | [6] -0.2%

COc1cc(OC)c2nc3ccccc3c(NCCC[N+](C)(C)[O-])c2c1[N+](=O)[O-]
inactive: [1] 7.65% | [2] -33.6% | [3] -12.9% | [4] -22.2% | [5] -14.2% | [6] -17.8%
